Measured values published in PubChem BioAssay (NCATS).
Records with an inconclusive call do not appear. Values without a mark were called inactive. Active and inactive are the calls of the source. The call rests on the fitted dose curve; in most records, active means well fitted cell-killing curve with a large enough effect; inconclusive means small, poorly fitted or top-dose-only effect; inactive means flat fitted curve, though single readings scatter.
Potency means the concentration at half of the fitted maximal effect.

Assay: Cell Viability - Mesenchymal (AID 546);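 further: cells exposed to compound for 40 hours before reading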;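 on activity change, negative = cytotoxicity: 0% = DMSO only and -100% = 100 µM tamoxifen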
Settings: mesenchymal cells viability, qHTS; activity change, negative = cytotoxicity: at 91.7 µM (top of the series)
From the text: NIH Chemical Genomics Center [NCGC]
NIH Molecular Libraries Screening Centers Network [MLSCN]
National Institutes of Environmental Health Sciences [NIEHS]
National Toxicology Program [NTP]
We have developed a 1536-well cell-based assay for quantitative high throughput screening (qHTS) against a number of cell lines to determine in vitro cytotoxicity of small molecules. This particular assay uses the kidney mesenchymal cell line which is derived from normal human renal glomeruli.
NCGC Assay Protocol Summary:
The CellTiter-Glo luminescent cell viability assay (Promega) is a homogeneous method to measure the number of viable cells in culture. The end point readout of this assay is based on quantitation of intracellular ATP, an indicator of metabolic activity, using the luciferase reaction. Luciferase catalyzes the oxidation of beetle Luciferin to oxyluciferin and light in the presence of ATP. The luminescent signal is proportional to amount of ATP present.
Using the CellTiter-Glo luminescent cell viability assay, the amount of cellular ATP was measured in the kidney mesenchymal cell line with complete culture medium following compound treatment for 40 hours. The assay was performed in opaque white Kalypsys 1536-well plates. In the screen, tamoxifen and doxorubicin were used as positive controls. Library compounds were measured for their ability to cause acute toxicity in the cell line, as reflected by a decrease in intracellular ATP levels, in a concentration-dependent manner. […] AC50 values were determined from concentration-response data modeled with the standard Hill equation.
qHTS protocol for CellTiter Glo kidney mesenchymal cells cellular assay
[Step] [Parameter] [Value] [Description]
1. Reagent; 5 uL; 1000 kidney mesenchymal cells/well
2. Time; 5 hr; 37 °C incubation
4. Controls; 23 nL; Tamoxifen 0.34 uM to 100 uM & Doxorubicin 0.02 nM to 100 uM
5. Time; 40 hr; 37 °C incubation
6. Reagent; 5 uL; CellTiter Glo reagent
7. Time; 20 min; Room Temperature
8. Detection; Luminescence; Viewlux plate reader
Keywords: cell viability, cytotoxicity, Kidney mesenchymal cell line, luminescence, NTPHTS, NTPHTS_NCGC, NIEHS, EPA, DSSTox, MLSMR, MLSCN, NIH Roadmap, qHTS, NCGC
For `O=Cc1ccc(Cl)c(Cl)c1`, the “activity change, negative = cytotoxicity” value was 7.76%.
For `C=CC(=O)OCCOCCOC(=O)C=C`, the activity change, negative = cytotoxicity was -100% (active).
For `O=[N+]([O-])c1cc([N+](=O)[O-])c2ccc(S(=O)(=O)O)cc2c1O`, the “activity change, negative = cytotoxicity” value was 10.9%.
In the case of `CN(C)c1ccc(C2(c3ccc(N(C)C)cc3)OC(=O)c3cc(N(C)C)ccc32)cc1`, the “activity change, negative = cytotoxicity” value is reported as -1.81%.
With `C/C=C1\C(=O)C[C@H]2[C@@H]3CCC4=CC(=O)CC[C@]4(C)[C@H]3CC[C@]12C` the “activity change, negative = cytotoxicity” value was -11.1%.
With `Cc1cccc(O)c1C` the “activity change, negative = cytotoxicity” value was -3.32%.
With `Cc1ccc(S(=O)(=O)Oc2ccc(N=Nc3ccc(-c4ccc(N=Nc5c(O)ccc6cc(S(=O)(=O)O)cc(S(=O)(=O)O)c56)c(C)c4)cc3C)cc2)cc1` the Potency was 31.6 µM (active).
With `c1ccc2c(c1)ccc1cc3c(ccc4ccccc43)cc12` the “activity change, negative = cytotoxicity” value was -3.83%.
For `ClC1=C(Cl)C(Cl)(Cl)C(Cl)=C1Cl`, the “activity change, negative = cytotoxicity” value was 11.3%.
With `CNc1ccc(O)cc1` the Potency was 31.6 µM (active).
With `CCCCCC/C(C=O)=C\c1ccccc1` the “activity change, negative = cytotoxicity” value was 4.81%.
With `CCC(C)Nc1ccc(NC(C)CC)cc1` (stereo not drawn) the Potency was 12.6 µM (active).
For `Cc1cc(O)c(C(C)(C)C)cc1Sc1cc(C(C)(C)C)c(O)cc1C`, the Potency was 15.8 µM (active).
With `C=C(C)c1ccccc1` the “activity change, negative = cytotoxicity” value was 4.37%.
With `O=C(OCC(COC(=O)c1ccccc1)(COC(=O)c1ccccc1)COC(=O)c1ccccc1)c1ccccc1` the “activity change, negative = cytotoxicity” value was 2.34%.
With `CC(=O)Nc1ccc(C(=O)CCl)cc1` the Potency was 12.6 µM (active).
With `Nc1ccc2cc3ccccc3cc2c1` the “activity change, negative = cytotoxicity” value was 0.436%.
With `C=CC(=O)OCC(CO)(COC(=O)C=C)COC(=O)C=C` the activity change, negative = cytotoxicity was -91.9% (active).
For `CN1[C@H]2CC(OC(=O)[C@H](CO)c3ccccc3)C[C@H]1[C@H]1O[C@H]12` (stereo partly drawn), the Potency was “inactive”.
In the case of `O=C=Nc1ccc(Cc2ccc(N=C=O)cc2)cc1`, the “activity change, negative = cytotoxicity” value is reported as -2.24%.
For `O=C(/C=C/c1ccc(O)c(O)c1)OC1C[C@](O)(C(=O)O)C[C@@H](O)[C@H]1O` (stereo partly drawn), the Potency was “inactive”.
With `CC/C(=C(\c1ccccc1)c1ccc(OCCN(C)C)cc1)c1ccc(O)cc1` the Potency was 31.6 µM (active).
For `CCCCCCCC[N+](CCCCCCCC)(CCCCCCCC)CCCCCCCC`, the Potency was 10 µM (active).
